The target in assay [1] is CCAAT/enhancer-binding protein beta (Homo sapiens) (UniProt P17676). The experiment in a line: ATG_C_EBP_CIS: Attagene CIS-FACTORIAL HepG2 Assay for human CCAAT/Enhancer Binding Protein (C/EBP) beta (AID 2282927). The following applies: HepG2 Attagene cis-factorial transcription factor reporter; actives raise or lower the signal. Summed up:
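Chemical-treated HepG2 cells (24 h) bearing cis-regulated reporter constructs were processed for total RNA, then reverse transcription, PCR amplification, fluorescent primer extension and fragment analysis; gain- and loss-of-signal were fitted against DMSO.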

Assay [2] in a line: ATG_DR4_LXR_CIS: Attagene CIS-FACTORIAL HepG2 Assay for human Liver X Receptor (LXR), DR4 submotif (AID 2282929). As to conditions: HepG2 Attagene DR4 cis-reporter, mRNA transcription; actives raise or lower the signal. An outline of the steps:
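HepG2 cells transiently transfected with cis-promoter-driven multiplexed reporter units (DR4 element) were dosed for 24 h. Reporter mRNA was quantified by RT-PCR, fluorescent primer extension, HpaI digestion and capillary electrophoresis; bidirectional fitting versus DMSO baseline.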

The nature of assay [3]: ATG_AP_2_CIS: Attagene CIS-FACTORIAL HepG2 Assay for human Activator Protein 2 (AP-2) (AID 2282932). The following applies: HepG2 AP-2 cis-reporter, Attagene transcription factor profiling; actives raise or lower the signal. Summed up:
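Assay in transfected HepG2 with promoter-regulated reporters, 24 h incubation after dosing. Signal is reporter mRNA fluorescence (RT-PCR, capillary electrophoresis), analysed for both increases and decreases relative to DMSO controls.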

For assay [4], the target named is Transcription factor E2F1 (Homo sapiens) (UniProt Q01094). The assay is described as follows: ATG_E2F_CIS: Attagene CIS-FACTORIAL HepG2 Assay for human E2F Transcription Factor 1 (AID 2282935). As to conditions: HepG2 Attagene cis-reporter, E2F reporter RNA transcripts; actives raise or lower the signal. Summed up: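 In this cis-factorial format, endogenous factor activity drives transfected reporters in HepG2; transcripts collected at 24 h are quantified by fluorescence after RT-PCR and capillary separation.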
Transcription factor E2F1 (Homo sapiens), sequence (Q01094 whole entry, looked up): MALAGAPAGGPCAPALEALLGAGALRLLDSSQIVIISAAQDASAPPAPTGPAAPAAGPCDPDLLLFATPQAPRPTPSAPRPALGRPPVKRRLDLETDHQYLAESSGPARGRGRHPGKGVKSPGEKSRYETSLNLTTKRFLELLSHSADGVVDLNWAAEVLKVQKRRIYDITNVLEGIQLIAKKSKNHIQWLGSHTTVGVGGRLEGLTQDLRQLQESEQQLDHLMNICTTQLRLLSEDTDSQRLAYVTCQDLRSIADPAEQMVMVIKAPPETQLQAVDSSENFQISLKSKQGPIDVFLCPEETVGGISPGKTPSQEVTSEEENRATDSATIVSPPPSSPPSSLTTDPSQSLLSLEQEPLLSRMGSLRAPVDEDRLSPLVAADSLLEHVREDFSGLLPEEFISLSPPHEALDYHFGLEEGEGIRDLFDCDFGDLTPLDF

Assay [5] in a line: ATG_E_Box_CIS: Attagene CIS-FACTORIAL HepG2 Assay for human Enhancer Box (E-box) (AID 2282936). As to conditions: HepG2 E-box cis-reporter transcription, actives raise or lower the signal. An outline of the steps: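 Measured 24 h post-dosing in HepG2 cells transfected with multiple cis-regulated reporter units, signal being reporter mRNA induction detected by fluorescent RT-PCR with capillary electrophoresis; gain or loss fitted against DMSO.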

The nature of assay [6]: ATG_M_19_CIS: Attagene CIS-FACTORIAL HepG2 Assay for M19 Transcription Factor (Internal Marker) (AID 2282939). The following applies: HepG2 Attagene CIS-FACTORIAL M19 internal marker reporter; actives raise or lower the signal. Summed up:
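Following a 24 h exposure, RNA from transfected HepG2 cells was reverse-transcribed, PCR-amplified with reporter-specific primers, end-labelled with 6-FAM and HpaI-digested before capillary separation. Values represent gain or loss versus DMSO.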

A short description of assay [7]: ATG_GLI_CIS: Attagene CIS-FACTORIAL HepG2 Assay for human Zinc Finger Protein GLI1 (AID 2282945). The following applies: HepG2, Attagene cis-factorial reporter mRNA, GLI element; actives raise or lower the signal. An outline of the steps:
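HepG2 cells transiently transfected with cis-promoter multiplexed reporter units report endogenous transcription factor activity. After 24 h chemical exposure, reporter mRNA was quantified by RT-PCR, 6-FAM labelling, HpaI digestion and capillary electrophoresis, with bidirectional fitting against DMSO.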

Assay [8] in a line: ATG_ISRE_CIS: Attagene CIS-FACTORIAL HepG2 Assay for human Interferon Regulatory Factor 1 (IRF1) binding to an Interferon-Stimulated Response Element (ISRE) (AID 2282948). The following applies: HepG2 ISRE cis-reporter (Attagene), mRNA transcription readout; actives raise or lower the signal. An outline of the steps:
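Read-out: fluorescent RT-PCR products resolved by capillary electrophoresis, reporting endogenous transcription factor activity via ISRE-driven reporter mRNA in transfected HepG2 cells dosed for 24 h; gain or loss fitted relative to DMSO.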

Assay [9] can be described thus: ATG_M_32_CIS: Attagene CIS-FACTORIAL HepG2 Assay for M32 Transcription Factor (Internal Marker) (AID 2282949).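 Note: background control marker of the multiplexed CIS panel rather than a real target.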 The following applies: HepG2 Attagene cis-factorial M32 reporter, mRNA; actives raise or lower the signal. An outline of the steps:
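Using DMSO as baseline, bidirectional curve fits were applied to reporter mRNA signals. These came from transiently transfected HepG2 cells exposed for 24 h, with RNA analysed by RT-PCR, FAM primer extension, HpaI digestion and CE.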

Assay [10] concerns the target Hepatocyte nuclear factor 6 (Homo sapiens) (UniProt Q9UBC0). The experiment in a line: ATG_HNF6_CIS: Attagene CIS-FACTORIAL HepG2 Assay for human Hepatocyte Nuclear Factor 6 (HNF6) (AID 2282952). The following applies: HepG2 Attagene cis-factorial HNF6 reporter transcription; actives raise or lower the signal. An outline of the steps: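 Using cis-element reporters in HepG2 liver cells, the assay tracks endogenous factor-driven transcription 24 h post-dosing. Signal comes from 6-FAM-labelled, HpaI-digested RT-PCR fragments, with gain or loss scored against DMSO.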

The target in assay [11] is Heat shock factor protein 1 (Homo sapiens) (UniProt Q00613). The experiment in a line: ATG_HSE_CIS: Attagene CIS-FACTORIAL HepG2 Assay for human Heat Shock Transcription Factor 1 (HSE) (AID 2282953). As to conditions: HepG2 HSE cis-reporter, Attagene RNA transcription; actives raise or lower the signal. An outline of the steps: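 After a 24 h incubation with test chemical, transfected HepG2 cells were harvested for RNA; reporter transcripts were measured by RT-PCR and capillary electrophoresis. Values reflect gain or loss of signal relative to DMSO.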
Heat shock factor protein 1 (Homo sapiens), sequence (Q00613 whole entry, looked up): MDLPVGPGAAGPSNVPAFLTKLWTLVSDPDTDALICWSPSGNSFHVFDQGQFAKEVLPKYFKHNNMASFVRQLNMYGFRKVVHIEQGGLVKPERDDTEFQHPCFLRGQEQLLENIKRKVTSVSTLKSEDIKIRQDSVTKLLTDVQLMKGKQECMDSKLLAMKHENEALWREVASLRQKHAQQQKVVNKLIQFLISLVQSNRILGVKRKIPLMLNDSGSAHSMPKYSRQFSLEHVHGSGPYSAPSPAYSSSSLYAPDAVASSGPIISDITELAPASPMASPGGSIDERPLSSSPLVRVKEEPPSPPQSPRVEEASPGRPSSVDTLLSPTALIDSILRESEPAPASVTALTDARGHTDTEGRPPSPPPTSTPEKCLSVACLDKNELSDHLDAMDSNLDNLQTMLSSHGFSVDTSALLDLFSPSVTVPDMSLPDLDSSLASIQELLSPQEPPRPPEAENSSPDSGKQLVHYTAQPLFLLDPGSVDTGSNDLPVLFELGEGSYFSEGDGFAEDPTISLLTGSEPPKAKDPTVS

Assay [12] is described as follows: ATG_PXRE_CIS: Attagene CIS-FACTORIAL HepG2 Assay for human Pregnane X Receptor Element (PXRE) (AID 2282957). As to conditions: HepG2 Attagene CIS-FACTORIAL PXRE reporter, mRNA; actives raise or lower the signal. An outline of the steps:
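Using HepG2 transfected with multiple reporter transcription units, endogenous factor-driven transcription was scored as reporter mRNA after 24 h exposure.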

Assay [13] can be described thus: ATG_Sox_CIS: Attagene CIS-FACTORIAL HepG2 Assay for human SRY-box transcription factor (SOX) (AID 2282960). As to conditions: HepG2 Attagene cis-factorial SOX reporter, mRNA; actives raise or lower the signal. An outline of the steps:
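HepG2 cells transiently transfected with cis-element-driven multiple reporter transcription units, dosed 24 h; reporter mRNA measured by RT-PCR, FAM labelling, HpaI digestion and capillary electrophoresis. Bidirectional fit versus DMSO baseline.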

In assay [14] the target is Transcription factor Sp1 (Homo sapiens) (UniProt P08047). The experiment in a line: ATG_Sp1_CIS: Attagene CIS-FACTORIAL HepG2 Assay for human Specificity Protein 1 (Sp1) (AID 2282961). As to conditions: HepG2 Sp1 cis-reporter transcription, actives raise or lower the signal. Summed up: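 HepG2 cells transiently transfected with multiple reporter transcription units driven by cis-regulatory elements; Sp1-responsive reporter mRNA measured 24 h after dosing by RT-PCR and capillary electrophoresis fluorescence, fitted bidirectionally against DMSO baseline.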
Transcription factor Sp1 (Homo sapiens), sequence (P08047 whole entry, looked up): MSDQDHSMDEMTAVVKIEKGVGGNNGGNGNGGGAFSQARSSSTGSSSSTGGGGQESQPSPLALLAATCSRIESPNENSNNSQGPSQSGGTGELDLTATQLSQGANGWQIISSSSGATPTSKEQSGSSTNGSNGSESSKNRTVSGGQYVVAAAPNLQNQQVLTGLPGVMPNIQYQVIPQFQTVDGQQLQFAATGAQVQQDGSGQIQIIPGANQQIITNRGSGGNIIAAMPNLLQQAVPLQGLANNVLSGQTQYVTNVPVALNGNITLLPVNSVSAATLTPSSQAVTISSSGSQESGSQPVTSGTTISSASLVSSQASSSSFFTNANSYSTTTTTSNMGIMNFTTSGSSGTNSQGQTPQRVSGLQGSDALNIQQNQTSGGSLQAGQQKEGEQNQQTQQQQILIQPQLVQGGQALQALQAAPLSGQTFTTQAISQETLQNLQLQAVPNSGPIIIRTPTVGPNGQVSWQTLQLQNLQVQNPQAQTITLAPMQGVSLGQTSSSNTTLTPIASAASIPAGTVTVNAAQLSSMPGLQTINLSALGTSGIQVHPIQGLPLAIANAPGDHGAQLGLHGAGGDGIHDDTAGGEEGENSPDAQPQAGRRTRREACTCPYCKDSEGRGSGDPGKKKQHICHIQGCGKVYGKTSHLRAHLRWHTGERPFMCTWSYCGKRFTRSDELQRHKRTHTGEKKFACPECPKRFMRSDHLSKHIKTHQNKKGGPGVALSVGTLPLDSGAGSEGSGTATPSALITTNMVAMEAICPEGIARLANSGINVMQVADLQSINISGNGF

Assay [15] addresses Signal transducer and activator of transcription 3 (Homo sapiens) (UniProt P40763). The assay is described as follows: ATG_STAT3_CIS: Attagene CIS-FACTORIAL HepG2 Assay for human Signal Transducer and Activator of Transcription 3 (STAT3) (AID 2282963). As to conditions: HepG2, Attagene cis-factorial STAT3 reporter transcription; actives raise or lower the signal. Summed up:
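Uses human liver HepG2 transiently carrying cis-regulated reporter transcription units. Following 24 h dosing, reporter mRNA induction was detected by RT-PCR and capillary electrophoresis, analysed bidirectionally versus DMSO.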

Assay [16] is described as follows: ATG_TA_CIS: Attagene CIS-FACTORIAL HepG2 Assay for human TA Basal Promoter (AID 2282964). As to conditions: HepG2 Attagene CIS-factorial TA basal promoter reporter; actives raise or lower the signal. Summed up: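 Multiplexed mRNA reporter assay, HepG2, 24 h. Reporter cDNA amplified, 6-FAM primer-extended, HpaI-cut, CE-sized; DMSO = negative control and baseline.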

Assay [17] in a line: ATG_TCF_b_cat_CIS: Attagene CIS-FACTORIAL HepG2 Assay for human T-Cell-Factor with beta-catenin (TCF/b-cat) (AID 2282965). As to conditions: HepG2 TCF/beta-catenin cis-reporter transcription, actives raise or lower the signal. Summed up: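 In this cis-format system, transfected HepG2 cells report endogenous transcription factor activity. Readout after 24 h exposure is reporter transcript abundance from RT-PCR and capillary electrophoresis, analysed for gain or loss of signal versus DMSO.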

A short description of assay [18]: ATG_TAL_CIS: Attagene CIS-FACTORIAL HepG2 Assay for human TAL Basal Promoter (AID 2282966).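 Note: background control endpoint measuring basal TAL promoter reporter mRNA not a specific factor.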 The following applies: HepG2 Attagene cis-factorial TAL promoter reporter; actives raise or lower the signal. Summed up:
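After 24 hours of chemical exposure, transfected HepG2 cells yielded RNA that was converted to 6-FAM-labelled, HpaI-digested reporter fragments for capillary electrophoresis. Values derive from bidirectional fitting against DMSO controls.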

For assay [19], the target named is X-box-binding protein 1 (Homo sapiens) (UniProt P17861). The assay is described as follows: ATG_Xbp1_CIS: Attagene CIS-FACTORIAL HepG2 Assay for human X-box Binding Protein 1 (XBP1) (AID 2282972). The following applies: HepG2 XBP1 cis-element reporter, Attagene multiplex; actives raise or lower the signal. Summed up: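 Read-out: fluorescent reporter mRNA fragments resolved by capillary electrophoresis after RT-PCR. Human HepG2 liver cells carried transfected cis-promoter reporter units and were exposed to chemicals for 24 hours. Gain or loss of signal fitted relative to DMSO baseline.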
X-box-binding protein 1 (Homo sapiens), sequence (P17861 whole entry, looked up, the tested form may be a part): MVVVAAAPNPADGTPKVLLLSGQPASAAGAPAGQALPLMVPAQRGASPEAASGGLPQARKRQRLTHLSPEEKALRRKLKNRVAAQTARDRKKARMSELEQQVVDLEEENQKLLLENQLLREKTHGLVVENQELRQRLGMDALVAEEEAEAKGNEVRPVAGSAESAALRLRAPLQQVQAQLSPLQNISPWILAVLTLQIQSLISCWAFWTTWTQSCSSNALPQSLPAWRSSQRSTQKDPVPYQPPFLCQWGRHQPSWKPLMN

The source made the active and inactive calls. Rule for the calls: active = hit-call score of the fitted dose curve at least 0.9, where 1 is the maximum; inactive = score below 0.9.

Signal transducer and activator of transcription 3 (Homo sapiens), sequence (P40763 whole entry, looked up): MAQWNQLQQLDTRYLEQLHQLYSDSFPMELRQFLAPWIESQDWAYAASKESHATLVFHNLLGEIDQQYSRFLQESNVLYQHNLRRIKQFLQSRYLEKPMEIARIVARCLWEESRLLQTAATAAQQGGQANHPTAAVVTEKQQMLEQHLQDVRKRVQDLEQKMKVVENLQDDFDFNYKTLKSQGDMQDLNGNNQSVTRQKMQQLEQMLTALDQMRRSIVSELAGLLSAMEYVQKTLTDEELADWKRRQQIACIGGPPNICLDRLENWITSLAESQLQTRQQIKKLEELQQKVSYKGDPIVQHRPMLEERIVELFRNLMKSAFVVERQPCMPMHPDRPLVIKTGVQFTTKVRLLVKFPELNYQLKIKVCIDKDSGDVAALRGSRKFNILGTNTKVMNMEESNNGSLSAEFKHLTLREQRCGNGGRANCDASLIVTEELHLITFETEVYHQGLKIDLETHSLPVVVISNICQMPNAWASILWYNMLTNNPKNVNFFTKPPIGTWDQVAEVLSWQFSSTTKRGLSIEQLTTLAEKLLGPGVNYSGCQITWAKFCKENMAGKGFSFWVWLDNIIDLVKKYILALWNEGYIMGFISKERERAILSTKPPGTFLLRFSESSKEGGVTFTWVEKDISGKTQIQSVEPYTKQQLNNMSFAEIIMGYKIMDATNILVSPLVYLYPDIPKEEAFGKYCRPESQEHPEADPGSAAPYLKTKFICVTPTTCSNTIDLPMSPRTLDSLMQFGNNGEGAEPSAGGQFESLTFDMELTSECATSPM
Hepatocyte nuclear factor 6 (Homo sapiens), sequence (Q9UBC0 whole entry, looked up, the tested form may be a part): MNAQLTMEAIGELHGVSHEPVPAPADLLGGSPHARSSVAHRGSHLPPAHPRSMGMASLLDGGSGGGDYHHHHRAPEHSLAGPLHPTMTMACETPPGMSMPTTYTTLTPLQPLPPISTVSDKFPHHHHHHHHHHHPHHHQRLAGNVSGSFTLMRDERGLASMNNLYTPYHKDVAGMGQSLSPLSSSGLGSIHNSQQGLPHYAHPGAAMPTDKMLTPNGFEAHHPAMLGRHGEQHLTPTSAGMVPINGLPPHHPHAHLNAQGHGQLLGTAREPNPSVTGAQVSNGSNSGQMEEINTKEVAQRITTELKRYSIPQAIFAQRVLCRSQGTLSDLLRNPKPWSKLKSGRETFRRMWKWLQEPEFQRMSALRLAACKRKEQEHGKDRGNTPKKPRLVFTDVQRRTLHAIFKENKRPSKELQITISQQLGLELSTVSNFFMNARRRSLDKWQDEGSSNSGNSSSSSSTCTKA
CCAAT/enhancer-binding protein beta (Homo sapiens), sequence (P17676 whole entry, looked up, the tested form may be a part): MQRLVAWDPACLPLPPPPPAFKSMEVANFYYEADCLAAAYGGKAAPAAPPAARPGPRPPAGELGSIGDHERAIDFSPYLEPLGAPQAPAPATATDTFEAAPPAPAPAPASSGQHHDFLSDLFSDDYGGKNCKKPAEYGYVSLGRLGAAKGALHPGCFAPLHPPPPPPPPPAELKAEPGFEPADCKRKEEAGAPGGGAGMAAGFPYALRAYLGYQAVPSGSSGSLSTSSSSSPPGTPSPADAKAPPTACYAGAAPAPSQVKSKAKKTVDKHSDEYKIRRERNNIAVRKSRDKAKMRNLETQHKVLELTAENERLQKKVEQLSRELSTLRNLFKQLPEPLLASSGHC

With `NNc1ccccc1`, the result in assay [1], in assay [2], in assay [3], in assay [4], in assay [5] and in assay [6] was inactive. Further, the result in assay [7], in [8], in assay [9], in assay [10], in assay [11] and in assay [13] was inactive. The result in [14], in [15], in [16], in assay [17], in assay [18] and in assay [19] was inactive. In addition, in assay [12], the AC50 was 38.9 µM (active).
Regarding `C=C(Cl)CCl`, the result in assay [1], in assay [2], in [3], in [4], in assay [5] and in assay [6] was inactive. Moreover, the molecule was classed as inactive in assay [7], in assay [8], in [9], in [10], in assay [11] and in [13]. Further, the outcome in assay [14], in assay [15], in [16], in [17], in assay [18] and in [19] was inactive. The AC50 in [12] is 52 µM (active).
As to `C=CC(=O)OCCO`, the AC50 was 123 µM (active) in assay [1], 123 µM (active) in [2], 156 µM (active) in assay [14] and 131 µM (active) in [19]. Moreover, the call in assay [3], in [4], in [5], in assay [6], in assay [7] and in [8] was inactive. The call in assay [9], in assay [10], in assay [11], in assay [12], in assay [13] and in assay [15] was inactive. The outcome in assay [16], in [17] and in assay [18] was inactive.
For the molecule `Nc1ccc([N+](=O)[O-])cc1N`, the outcome in assay [1], in [2], in assay [3], in assay [4], in [5] and in [6] was inactive. Also, the result in [7], in [8], in assay [9], in assay [10], in assay [11] and in assay [12] was inactive. In addition, the molecule was classed as inactive in assay [13], in assay [14], in assay [15], in [16], in [17] and in assay [18]. Besides, the result in assay [19] was inactive.
Take `Oc1ccc(C2(c3ccc(O)cc3)c3ccccc3-c3ccccc32)cc1`: the AC50 in assay [1] was 17.1 µM (active); in [2], 10.6 µM (active); in [4], 19.8 µM (active); in assay [5], 17 µM (active); in assay [7], 19.1 µM (active); in assay [8], 14.8 µM (active). For the same molecule, the AC50 in assay [10] is 16.8 µM (active); in [11] it was 17.5 µM (active); in assay [12], 2.78 µM (active); in assay [16] it was 17.2 µM (active); in [19], 13.6 µM (active). Besides, the result in [3], in assay [6], in [9], in assay [13], in assay [14] and in assay [15] was inactive. The molecule was called inactive in assay [17] and in assay [18].

For the origin of these results see PubChem BioAssay (EPA / NIEHS).
